Assay [1] is described as follows: qHTS assay to test for compound auto fluorescence at 535 nm (green) in HEK293 cells (AID 720680; note: potency is the fitted concentration of half-maximal effect). (In general: In qHTS, concentration-response curves come from the screen itself.)
Assay [2] in a line: qHTS assay to test for compound auto fluorescence at 460 nm (blue) in HEK293 cell free culture (AID 720681). Note: potency is the fitted concentration of half-maximal effect. Summed up: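 Compounds were added to cell-free DMEM with 10% FBS and fluorescence read directly. The blue channel used 405 nm excitation and 460 nm emission, with triamterene as the reference fluorophore.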
The nature of assay [3]: qHTS assay to test for compound auto fluorescence at 535 nm (green) in HEK293 cell free culture (AID 720682). Summed up:
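No cells present: wells hold DMEM supplemented with 10% FBS, into which compound or vehicle is pinned. Green emission is then recorded (485 nm excitation, 535 nm emission) and scaled to fluorescein.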

Assay [4] is described as follows: qHTS assay to test for compound auto fluorescence at 590 nm (red) in HEK293 cell free culture (AID 720683). The procedure, abridged:
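Cell-free wells of DMEM with 10% FBS received compound, and intrinsic fluorescence was read at excitation/emission 540/590 nm. Values expressed as equivalence to Rose Bengal sodium.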

Assay [5] is described as follows: qHTS assay to test for compound auto fluorescence at 590 nm (red) in HepG2 cell free culture (AID 720684). Summed up: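 Compounds are added to culture medium (MEM, 10% FBS) lacking cells, then fluorescence is read at excitation 540 nm, emission 590 nm, with Rose Bengal sodium as the equivalency standard.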
Assay [6] is described as follows: qHTS assay to test for compound auto fluorescence at 535 nm (green) in HepG2 cell free culture (AID 720686). Note: potency is the fitted concentration of half-maximal effect.
Assay [7] is described as follows: qHTS assay to identify small molecule antagonists of the glucocorticoid receptor (GR) signaling pathway - cell viability counter screen (AID 720693). Note: nearly all actives have a fitted effect of over 55% in size. Note: potency is the fitted concentration of half-maximal effect.
The nature of assay [8]: qHTS assay for identifying genotoxic compounds that show differential cytotoxicity against isogenic chicken DT40 cell lines with known DNA damage response pathways - wild type cell line (AID 743012). Note: nearly all actives have a fitted effect of over 60% in size. Note: potency is the fitted concentration of half-maximal effect. The procedure, abridged: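 Wild type DT40, 300 cells/well, ~0.5 h settle at 37 C/5% CO2; compounds in DMSO added by pintool; 40 h at 37 C/5% CO2; CellTiter-Glo, 30 min RT; luminescence.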

A short description of assay [9]: qHTS assay for identifying genotoxic compounds that show differential cytotoxicity against isogenic chicken DT40 cell lines with known DNA damage response pathways - Rev3 mutant cell line (AID 743014). Note: potency is the fitted concentration of half-maximal effect; nearly all actives have a fitted effect of over 55% in size.
Assay [10] in a line: qHTS assay for identifying genotoxic compounds that show differential cytotoxicity against isogenic chicken DT40 cell lines with known DNA damage response pathways - Rad54/Ku70 mutant cell line (AID 743015). Note: potency is the fitted concentration of half-maximal effect; nearly all actives have a fitted effect of over 60% in size.
Assay [11] is described as follows: qHTS assay to identify small molecule antagonists of the androgen receptor (AR) signaling pathway - cell viability counter screen (AID 743033; note: nearly all actives have a fitted effect of over 45% in size; note: potency is the fitted concentration of half-maximal effect).
For assay [12], the target named is Glucocorticoid receptor (Homo sapiens) (UniProt P04150). Description: qHTS assay to identify small molecule agonists of the glucocorticoid receptor (GR) signaling pathway (AID 720691; active = well fitted activation curve with a large enough effect in the signal ratio in the repeat runs, not every such curve was filed as active; the % refers to the signal ratio; note: potency is the fitted concentration of half-maximal effect). To be noted: GR-bla HeLa, beta-lactamase reporter ratio, 18 h; activation: at 62.4 µM (top of the series). The procedure, abridged:
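Fluorescence intensity from LiveBLAzer B/G FRET substrate (2 h, room temperature) reports beta-lactamase expression driven by the glucocorticoid response element in GR-bla HeLa cells after 18 h compound exposure at 37 C.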

Assay [13] has the same target. Description: qHTS assay to identify small molecule antagonists of the glucocorticoid receptor (GR) signaling pathway (AID 720692; active = well fitted inhibition curve with a large enough effect in the signal ratio in the repeat runs, not every such curve was filed as active; the % refers to the signal ratio; note: potency is the fitted concentration of half-maximal effect). Summed up: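 HeLa GR-bla cells; cmpd + dex 5 nM final, 18 h 37 C; LiveBLAzer B/G FRET substrate 2 h RT; fluorescence intensity read. Antagonist mode, qHTS.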
Assay [14] in a line: qHTS assay to identify small molecule antagonists of the androgen receptor (AR) signaling pathway using the MDA cell line - cell viability counter screen (AID 743041; note: nearly all actives have a fitted effect of over 45% in size). The procedure, abridged: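 Same-well cytotoxicity was assessed by CellTiter-Fluor in MDA-kb2 AR-luc cells after 16 h of compound treatment under R1881 agonism.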
Assay [15] can be described thus: qHTS assay to test for compound auto fluorescence at 460 nm (blue) in HepG2 cell free culture (AID 720685). Note: potency is the fitted concentration of half-maximal effect. The procedure, abridged:
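Compound (23 nL) or DMSO pinned into cell-free MEM with 10% FBS; blue fluorescence read at 405/460 nm excitation/emission, expressed as auto-fluorescence equivalency to triamterene.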

A short description of assay [16]: qHTS assay to test for compound auto fluorescence at 460 nm (blue) in HepG2 cells (AID 720687). Note: potency is the fitted concentration of half-maximal effect. Summed up:
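HepG2 cells in MEM with 10% FBS, attached overnight at 37 C, were exposed to compound or DMSO for 1 hr at 37 C, 5% CO2. Blue fluorescence was read at 405/460 nm, with triamterene as reference fluorophore.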

Assay [17] deals with Androgen receptor (Homo sapiens) (UniProt P10275). Description: qHTS assay to identify small molecule agonists of the androgen receptor (AR) signaling pathway (AID 743036; active = well fitted activation curve with a large enough effect in the signal ratio in the repeat runs, with a control signal flat, not every such curve was filed as active; the % refers to the signal ratio). The procedure, abridged:
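Quantitative HTS of the Tox21 10K library in HEK293 cells bearing a stably integrated UAS-controlled beta-lactamase reporter. Compound exposure lasted 16 h at 37C. Reporter activity was detected by FRET substrate fluorescence after 2 h at room temperature.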

Assay [18] shares this target. Description: qHTS assay to identify small molecule agonists of the androgen receptor (AR) signaling pathway using the MDA cell line (AID 743040; note: nearly all actives have a fitted effect of over 20% in size). The procedure, abridged:
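Human breast carcinoma MDA-kb2 reporter cells (MMTV-luc, AR/GR elements) were treated for 16 h at 37C in 0% CO2 following a 5 h settling period. Signal was quantified by ONE-Glo luminescence.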

Several values for one entry are separate records, joined by “and”; a condition that tells them apart may be missing. Equal values may be shown once. A number with no mark means an inactive call. Inconclusive results are not listed. Activity calls are given as the source filed them. Unless noted, calls come from the whole dose curve; as a rule, active = well fitted curve in the direction sought with a large enough effect in the repeat runs; inconclusive = weak or mixed curves; inactive = no such curve, though single readings can be large; an effect the other way counts as inactive or inconclusive.
Tags give direction and shape of the fitted curve or compound fluorescence and quenching.

Chain of Glucocorticoid receptor (Homo sapiens) (P04150 whole entry, looked up): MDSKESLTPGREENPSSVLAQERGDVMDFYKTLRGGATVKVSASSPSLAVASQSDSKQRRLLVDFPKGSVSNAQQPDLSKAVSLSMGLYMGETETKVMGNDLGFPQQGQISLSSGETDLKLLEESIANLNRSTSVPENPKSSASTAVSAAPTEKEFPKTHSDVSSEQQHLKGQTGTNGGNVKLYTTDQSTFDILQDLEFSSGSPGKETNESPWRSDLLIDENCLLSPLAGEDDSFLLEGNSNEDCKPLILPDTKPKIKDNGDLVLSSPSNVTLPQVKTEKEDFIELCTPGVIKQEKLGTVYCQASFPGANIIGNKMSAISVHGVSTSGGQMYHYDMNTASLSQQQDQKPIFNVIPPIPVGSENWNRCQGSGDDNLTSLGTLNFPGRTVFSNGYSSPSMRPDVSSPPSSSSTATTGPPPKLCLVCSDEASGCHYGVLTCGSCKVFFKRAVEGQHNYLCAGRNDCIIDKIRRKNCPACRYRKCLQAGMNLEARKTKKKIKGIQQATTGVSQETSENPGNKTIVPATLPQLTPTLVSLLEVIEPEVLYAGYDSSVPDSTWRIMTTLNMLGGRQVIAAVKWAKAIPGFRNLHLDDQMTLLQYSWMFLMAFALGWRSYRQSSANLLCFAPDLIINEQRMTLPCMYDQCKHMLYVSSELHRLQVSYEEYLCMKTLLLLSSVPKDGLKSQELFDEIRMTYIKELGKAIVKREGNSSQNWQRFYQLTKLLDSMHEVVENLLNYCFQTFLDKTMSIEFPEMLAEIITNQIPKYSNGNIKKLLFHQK
Chain of Androgen receptor (Homo sapiens) (P10275 whole entry, looked up): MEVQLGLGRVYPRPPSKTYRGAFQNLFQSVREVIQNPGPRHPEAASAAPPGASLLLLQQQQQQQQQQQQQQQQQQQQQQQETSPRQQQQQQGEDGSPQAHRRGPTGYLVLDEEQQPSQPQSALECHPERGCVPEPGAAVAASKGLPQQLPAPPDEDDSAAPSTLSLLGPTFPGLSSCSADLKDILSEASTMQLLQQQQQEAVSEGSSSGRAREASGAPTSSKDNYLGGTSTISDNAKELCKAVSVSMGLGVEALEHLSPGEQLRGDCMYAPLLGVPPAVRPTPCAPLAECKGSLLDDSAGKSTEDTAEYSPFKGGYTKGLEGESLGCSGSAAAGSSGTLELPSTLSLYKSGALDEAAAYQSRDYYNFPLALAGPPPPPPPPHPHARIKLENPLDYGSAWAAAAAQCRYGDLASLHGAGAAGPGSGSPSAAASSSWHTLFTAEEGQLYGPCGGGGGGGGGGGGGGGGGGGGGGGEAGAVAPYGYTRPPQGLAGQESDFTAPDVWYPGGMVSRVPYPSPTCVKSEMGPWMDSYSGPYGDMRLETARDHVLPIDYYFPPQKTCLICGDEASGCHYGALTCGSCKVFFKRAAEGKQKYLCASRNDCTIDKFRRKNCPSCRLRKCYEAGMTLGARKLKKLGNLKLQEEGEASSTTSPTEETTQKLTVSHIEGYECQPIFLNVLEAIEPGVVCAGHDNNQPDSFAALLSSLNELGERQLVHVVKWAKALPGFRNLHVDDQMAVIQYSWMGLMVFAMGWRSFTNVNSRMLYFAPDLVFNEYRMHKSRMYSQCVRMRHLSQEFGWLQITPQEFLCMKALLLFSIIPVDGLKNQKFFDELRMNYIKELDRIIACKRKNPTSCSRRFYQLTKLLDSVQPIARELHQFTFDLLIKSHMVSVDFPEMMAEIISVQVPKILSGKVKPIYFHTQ

Take `CCCCCCC(C)OC(=O)COc1nc(F)c(Cl)c(N)c1Cl` (stereo not drawn): the Potency entry in assay [1], in assay [2], in [3], in assay [4], in [5] and in assay [6] was “inactive” throughout. For the same compound, the Potency entry in [7] and in assay [11] was “inactive” in each case. Also, the Potency in assay [8] is 43.3 µM (active); in assay [9], 38.6 µM (active); in [10], 38.6 µM (active).

Take `CCCCNc1c(C(=O)OCC)c(C)nc2c1cnn2CC`: the Potency entry in [1], in assay [2], in assay [3], in assay [4], in assay [5] and in [6] was “inactive” each time. The Potency entry in assay [12], in [13], in assay [7], in assay [11] and in assay [14] was “inactive” each time. The Potency in assay [9] is 23.7 µM (active); in assay [10], 26.6 µM (active).

Consider `CCCSS/C(CCO)=C(\C)N(C=O)Cc1cnc(C)nc1N`, for which the Potency entry in assay [1], in [2], in assay [4], in assay [5], in assay [15] and in assay [6] was “inactive” in each case. The Potency result in [16], in assay [7], in assay [11], in [18] and in assay [14] was “inactive” in each case. Further, the figures for the Potency in [8], in assay [9] and in assay [10] were 5.31 µM (active), 8.41 µM (active) and 13.3 µM (active), respectively. For the same compound, the compound was classed as inactive in assay [17].

In the case of `Cc1c(C)n(Cc2ccccc2)c2ccc(C(=O)OCCN(C)C)cc12`, the Potency entry in assay [1], in assay [2], in assay [4], in assay [5], in assay [15] and in assay [6] was “inactive” in each case. Also, the Potency entry in assay [16], in assay [12] and in assay [7] was “inactive” each time. The results for the Potency in assay [8], in [9] and in assay [10] were 3.76 µM (active), 3.76 µM (active) and 6.68 µM (active), respectively.

In the case of `Nc1ccc2cc3ccc(N)cc3nc2c1`, the Potency in assay [1] is 11.2 µM [fluorescent] (active); in assay [2], 11.2 µM (active); in assay [15], 11.2 µM [fluorescent] (active); in assay [6], 11.2 µM [fluorescent] (active) and 7.08 µM [fluorescent] (active); in assay [16], 12.6 µM [fluorescent] (active); in assay [12], 6.16 µM (active). Moreover, the Potency is 19 µM (active) in [7]; 2.66 µM (active) and 5.45 µM (active) in [8]; 2.98 µM (active) and 2.73 µM (active) in [9]; 1.33 µM (active) and 1.37 µM (active) in [10]. For the same compound, the Potency result in [4] and in [5] was “inactive” each time.

Consider `CC(C)c1cccc(C(C)C)c1N1C(=O)c2ccc(O)cc2C1=O`, for which the Potency result in assay [1], in assay [4], in assay [5], in assay [6] and in [14] was “inactive” each time. Further, the Potency in assay [2] is 35.5 µM (active); in assay [15], 39.8 µM [fluorescent] (active); in assay [13], 38.9 µM (active); in assay [7], 43.6 µM (active); in assay [8] it was 8.63 µM (active); in [9], 7.7 µM (active). The Potency in [10] was 8.63 µM (active); in assay [11], 38.9 µM (active).

On to `NC1(c2ccc(-c3nc4ccn5c(=O)[nH]nc5c4cc3-c3ccccc3)cc2)CCC1`, for which the Potency result in assay [1], in assay [2], in [4], in assay [5], in [15] and in [6] was “inactive” throughout. Moreover, the Potency entry in assay [16], in [12] and in assay [7] was “inactive” throughout. In addition, the Potency in assay [9] was 5.31 µM (active); in assay [10], 1.33 µM (active).

As for `COc1cc(C(=O)NS(=O)(=O)c2ccccc2C)ccc1Cc1cn(C)c2ccc(NC(=O)OC3CCCC3)cc12`, the Potency entry in assay [1], in assay [2], in assay [4], in assay [5], in [15] and in assay [6] was “inactive” in each case. The Potency result in assay [12], in assay [8], in assay [11] and in assay [14] was “inactive” each time. In addition, the Potency in [13] is 12 µM (active).

These data come from PubChem BioAssay (Tox21).
